Screens (PubChem BioAssay)
Only some compounds are listed: those with a hit (about 6.1% of all), similar ones and a draw of the others.
HepG2 tox-1 = HepG2 cytotoxicity, counter-screen for TGF-b inhibitors. HepG2 CAGA-GFP viability, ATP luminescence, 18 h. 0.76% of 410,000 active. AID 588856. Potency, µM (titrated, usually from 46.1 µM), inactives show at the highest dose activity change, negative = cytotoxicity, usual class: cytotoxic
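HepG2 CAGA-GFP cells (1000/well, DMEM with 1% FBS) received compound, then TGF-beta at 500 pg/mL final, and were incubated 18 hours at 37 degrees C. Viability was read by CellTiter-Glo luminescence. Media-only wells were set as complete cell-killing and DMSO as no toxicity.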
RORg inh = inhibitors of mouse ROR gamma transcriptional activity | 5.4% of 310,000 active | Potency, µM (series often up to 53.6 µM), without a hit: top-dose activity change, negative = inhibition, most hits filed as inhibitors | P51450 | Drosophila S2 Gal4-RORgamma UAS-luciferase reporter, 20 h | AID 2551; also: % is scaled to controls: 0 for no effect and ±100 for the full control effect; nearly all actives have a fitted effect of over 60% in size
Target sequence (P51450 whole entry, looked up, the tested form may be a part): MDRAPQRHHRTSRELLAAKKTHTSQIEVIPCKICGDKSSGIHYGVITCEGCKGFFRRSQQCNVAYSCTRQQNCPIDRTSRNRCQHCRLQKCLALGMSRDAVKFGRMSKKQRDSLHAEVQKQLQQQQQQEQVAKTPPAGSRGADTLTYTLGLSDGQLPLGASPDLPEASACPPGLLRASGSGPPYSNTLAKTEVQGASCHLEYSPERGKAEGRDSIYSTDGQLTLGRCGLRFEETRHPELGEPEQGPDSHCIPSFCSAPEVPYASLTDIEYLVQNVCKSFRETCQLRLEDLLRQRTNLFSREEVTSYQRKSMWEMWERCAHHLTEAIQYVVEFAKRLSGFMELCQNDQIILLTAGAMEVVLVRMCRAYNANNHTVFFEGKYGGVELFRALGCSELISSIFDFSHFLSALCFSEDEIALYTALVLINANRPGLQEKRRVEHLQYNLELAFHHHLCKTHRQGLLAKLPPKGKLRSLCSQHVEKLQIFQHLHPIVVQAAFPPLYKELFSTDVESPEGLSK
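Luciferase reporter read in Schneider cells carrying Gal4-RORγ (mouse) and UAS-Photinus luciferase; cells given compound 1 h before 700 uM copper sulfate induction, then incubated 20 h at ambient temperature.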
Gal4-VP16 FLuc = counter-screen for ROR gamma inhibitors: Gal4-VP16 reporter; Drosophila S2 Gal4-VP16 UAS-luciferase, luminescence, 20 h; Potency, µM (series often up to 53.6 µM), for the others: top-dose activity, negative = inhibition, hits mostly inhibitors; AID 2546; 3.5% of 310,000 active;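 also: Gal4-VP16 expression switched on by copper sulfate through the metallothionein promoter; % is scaled to controls: 0 for no effect and ±100 for the full control effect; nearly all actives have a fitted effect of over 50% in size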
S2 tox = cell viability loss in ATXN counter-screen. Potency, µM (titrated, usually from 56.7 µM), most hits filed as cytotoxic. 0.49% of 400,000 active. S2 cells (HEK-293 line with an ATXN2-luciferase reporter) viability, CellTiter-Fluor protease fluorescence, 24 h; also: nearly all actives have a fitted effect of over 40% in size
ATXN2 expr inh = ATXN2 expression inhibition. HEK-293 ATXN2-luciferase reporter, luminescence, 24 h. AID 1745845. Potency, µM (series often up to 57 µM), for inactives: at the highest dose activity change, negative = inhibition, hits mostly inhibitors. 0.72% of 360,000 active; also: % is scaled to controls: 0 for no effect and ±100 for the full control effect; nearly all actives have a fitted effect of over 55% in size
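qHTS (up to 57 uM final) was run with 24 h compound exposure of reporter cells at 37 °C. Each well was multiplexed: SteadyGlo luminescence measured ATXN2-luciferase expression after a fluorogenic Gly-Phe-AFC viability readout (25 uM final).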
TGFb SMAD3 inh = blocks TGF-b signaling; HepG2 CAGA-GFP TGF-b/SMAD3 reporter, GFP fluorescence, 18 h; TGF-beta stimulated, 500 pg/mL final; Potency, µM (doses to about 46.1 µM), inactives show at the highest dose activity, negative = inhibition, hits mostly inhibitors; 1.2% of 410,000 active; AID 588855; also: % is scaled to controls: 0 for no effect and ±100 for the full control effect; nearly all actives have a fitted effect of over 65% in size
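First, reporter cells (HEPG2 CAGA-GFP) rested 2 h at 37 degrees C. Next, compounds were pinned in and TGF-beta added to 500 pg/mL final. After 18 h, GFP was imaged per cell and summed per well.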
TGFb CAGA inh = TGF-b pathway inhibition, cherry-pick retest. shares compounds with TGFb SMAD3 inh. HepG2 CAGA-GFP TGF-b reporter, GFP fluorescence, 18 h; cells stimulated with TGF-beta, 500 pg/mL. Potency, µM (top dose mostly 46.1 µM), without a hit: at the highest dose activity, negative = inhibition, most hits filed as inhibitors. 63% of 1,600 active; also: % is scaled to controls: 0 for no effect and ±100 for the full control effect; nearly all actives have a fitted effect of over 65% in size
HepG2 tox-2 = toxic to HepG2 cells in TGF-b counterscreen; shares compounds with TGFb SMAD3 inh; HepG2 CAGA-GFP viability, ATP luminescence, 18 h; cells stimulated with TGF-beta, 500 pg/mL; Potency, µM (series often up to 46.1 µM), without a hit: at the top dose activity, negative = cytotoxicity, usual class: inhibitors; 27% of 1,600 active; AID 720535; also: % is scaled to controls: 0 for no effect and ±100 for the full control effect; nearly all actives have a fitted effect of over 70% in size
TGFb CCL64 inh = TGF-b inhibition, CCL64 orthogonal assay; shares compounds with TGFb SMAD3 inh; CCL64 CAGA-GFP reporter, TGF-b stimulated, GFP fluorescence, 18 h; Potency, µM (titrated, usually from 46.1 µM), inactives show at the top dose activity, negative = inhibition, hits mostly inhibitors; 41% of 1,600 active; AID 720536; also: nearly all actives have a fitted effect of over 65% in size
TGFb COP inh = TGF-b inhibition validated with COP promoter | shares compounds with TGFb SMAD3 inh | HepG2 COP-GFP TGF-b reporter, GFP fluorescence, 18 h; cells stimulated by added recombinant TGF-beta | Potency, µM (titrated, usually from 46.1 µM), for the others: top-dose activity, negative = inhibition, hits mostly inhibitors | 3% of 1,600 active; also: nearly all actives have a fitted effect of over 70% in size
* hit, by the source's call; i = inactive; u = inconclusive; x = no result given; [ ] = remark or other dose. Calls follow the shape of the dose curve; as a rule, active = well fitted curve in the direction sought with a large enough effect; inconclusive = small, poorly fitted or top-dose-only effect, or another doubt; inactive = no such curve, though single readings can be large; an effect the other way counts as inactive or inconclusive. Potency is read from the fitted curve at half-maximal effect.

SMILES	HepG2 tox-1	RORg inh	Gal4-VP16 FLuc	S2 tox	ATXN2 expr inh	TGFb SMAD3 inh	TGFb CAGA inh	HepG2 tox-2	TGFb CCL64 inh	TGFb COP inh
O=[N+]([O-])c1cnc(Sc2ccncn2)s1	-109%	3.2µM*	3.2µM*	3.2µM*	x	2.2µM*	3.7µM*	2.9µM*	2.1µM*	3.7µM*
CS(=O)(=O)Nc1ccccc1C(=O)Nc1cc(Cl)cc(Cl)c1	-26%	-25%	u	u	22µM*	7.1µM*	7.3µM*	u	8.2µM*	57%
CCN(CC(O)Cn1c2ccccc2c2ccccc21)S(=O)(=O)c1ccc(C)cc1 (stereo not given)	-73%	27%	0%	i	-24%	10µM*	21µM*	u	u	59%
O=C(CN(Cc1ccc(Br)cc1)S(=O)(=O)c1ccccc1)NCc1cccnc1	-7%	2%	-4%	i	-9%	-1%	x	x	x	x
Cc1c(C(=O)N/N=C/c2ccc(N(C)C)cc2)[nH]c2ccc(Cl)cc12	-2%	6.3µM*	u	u	-24%	4.5µM*	2.3µM*	-8%	u	-4%
Cc1ccc(NC(=O)c2nc[nH]c2C(=O)NCCCNC(=O)c2[nH]cnc2C(=O)Nc2ccc(C)cc2)cc1	-2%	x	x	i	2%	u	u	u	u	u
O=c1[nH]n2c(=O)c3c([nH]c2c1N=Nc1cccc(C(F)(F)F)c1)CCCC3	-9%	-24%	u	u	-9%	u	x	x	x	x
CCOc1ccc(Nc2nc(C)c(NC(=O)c3ccc(C)cc3)c(Nc3ccc(OCC)cc3)n2)cc1	-16%	x	x	u	0%	u	x	x	x	x
COC1=C(Nc2ccc(C)cc2)C(=O)c2ccccc2C1=O	-89%	10%	-8%	u	5%	u	x	x	x	x
CCc1nccn1-c1cc(C(C)(C)C)nc2c(-c3ccc(Cl)cc3)cnn12	0%	-9%	18%	i	29%	-14%	x	x	x	x
CCCOc1ccc(CSc2nc3ccccc3[nH]2)cc1	-46%	u	6.3µM*	u	4%	10µM*	-15%	u	u	4%
CC(=O)c1ccc(NC(=O)CSc2nccn2C2CCCC2)cc1	0%	x	x	x	x	-2%	x	x	x	x
COCc1ccc(CN2CCOc3c(cc(-c4ccc(SC)cc4)cc3OC)C2)o1	x	x	x	i	x	x	x	x	x	x
CCn1c(NC(=O)c2ccc(F)cc2)c2ccccc2nc1=O	2%	-28%	-14%	i	10%	0%	x	x	x	x
Cc1oc2c(c1C(=O)N1CCC(C)CC1)C(=O)c1ccccc1C2=O	5µM*	7.9µM*	u	18µM*	25µM*	4µM*	3.7µM*	5.8µM*	12µM*	21µM*
C[C@H](NC(=O)c1[nH]cnc1C(=O)Nc1ccc(CNC(=O)OC(C)(C)C)cc1)C(=O)OC(C)(C)C	4%	8.9µM*	u	u	u	16µM*	u	u	-28%	38%
O=S(=O)(/C(=C\c1ccc(C(F)(F)F)cc1)c1nc2ccccc2[nH]1)c1ccccc1	18µM*	x	x	7.1µM*	5µM*	4.5µM*	2.9µM*	2.6µM*	3.3µM*	u
N#Cc1sc2nccc(Nc3ccccc3)c2c1N	-19%	x	x	u	-6%	4.5µM*	8.2µM*	10%	10%	-3%
O=C(O)CCC(=O)N1CCN(S(=O)(=O)c2ccc3ccccc3c2)CC1	-6%	2%	-2%	i	21%	2%	x	x	x	x
CCCCCOc1ccc(/C(C)=N/NC2=NCCN2)cc1	-104%	u	-11%	i	u	u	x	x	x	x
COc1ccc(NC(=O)[C@@H]2CC=C[C@@H]3CCN(Cc4ccc(Cl)c(Cl)c4)C(=O)[C@@H]32)cc1	-23%	x	x	u	-21%	13µM*	2.9µM*	-22%	29µM*	29%
COc1ccc(N2CCN(C(=O)CCc3c(C)nc4cc(-c5cccc(F)c5)nn4c3C)CC2)cc1	12%	x	x	i	-18%	-3%	x	x	x	x
CCCCCCCN(c1ccccc1)[C@@H]1C[C@H]2CCCC(=O)N3CC[C@@H](C1)[C@@H]23	11µM*	x	x	x	u	10µM*	u	u	21µM*	21µM*
CCC(C)NS(=O)(=O)c1ccc(NC(=O)C(Sc2ccccc2)c2ccccc2)cc1 (stereo not given)	-25%	122%	-7%	u	u	13µM*	u	u	u	53%
COc1ccc(/C=C2\SC(=S)N(CC(=O)Nc3nnc(C)s3)C2=O)cc1	2%	-3%	-13%	i	6%	-1%	x	x	x	x
CCCCC(=O)Nc1nnc(S(=O)(=O)N(C)Cc2ccccc2)s1	7%	x	x	x	x	20%	x	x	x	x
CCC(=O)N1CCc2cc(Br)cc(S(=O)(=O)N3CCCC(C(=O)Nc4cccc(Cl)c4C)C3)c21 (stereo not given)	4%	x	x	i	1%	-39%	x	x	x	x
CCOc1ccc(CCNC(=O)CN2N=C(c3ccccc3)CCC2=O)cc1OCC	-15%	x	x	x	x	-24%	x	x	x	x
CN(CC(=O)N1CCN(Cc2ccccc2)CC1)C(=O)Cc1cccc2ccccc12	-8%	x	x	u	-15%	14µM*	u	-16%	2%	-3%
CCOC(=O)c1[nH]c(C)c(CCC(=O)N2CCN(c3ccc(Cl)cc3)CC2)c1C	-4%	x	x	u	u	-27%	x	x	x	x
